DAX1 inh-1 – DAX1 (NR0B1) inhibition, primary screen; HEK293T StAR-luciferase reporter, SF-1/DAX-1 repression relief; inhibition, % at 6.8 µM; hit rate 1.1% among 370,000;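 active = inhibition above the mean over all tested compounds plus 3 SD, cut at about 3.6% in these data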;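 note: 0% = DAX-1 cells with DMSO and 100% = cells lacking DAX-1 with DMSO; higher inhibition means more luminescence from relief of DAX-1 repression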
DAX1 inh-2 – NR0B1 (DAX1) inhibition | hit rate 0.99% among 340,000 | inhibition, % at 6.75 µM | HEK293 Gal4-DAX1 luciferase reporter, luminescence;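 active = inhibition above the mean over all tested compounds plus 3 SD, cut at about 4.2% in these data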;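 note: 0% = DAX1-transfected cells with DMSO and 100% = empty-vector control cells with DMSO; inhibition shows as a rise in luminescence from relieved DAX1 repression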
ssDAF12 agonist – S. stercoralis DAF-12 activation, primary screen; HEK293 ssDAF-12/GRIP1 lit1-tk-luc reporter, luminescence; % of 3 µM dafachronic acid response; activation, % at 6.8 µM; hit rate 1% among 370,000; AID 652126;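 active = activation above the mean over all tested compounds plus 3 SD, cut at about 0.9% in these data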;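 note: 0% = DMSO-only wells and 100% = 3 µM delta7-dafachronic acid wells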
hcDAF12 agonist – activates DAF-12 receptor from parasite H. contortus | HEK293 hcDAF-12 lit1-tk-luc reporter, luminescence; 0% DMSO, 100% Δ7-dafachronic acid | activation, % at 6.8 µM | hit rate 1.4% among 370,000;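 active = activation above the mean of all tested compounds plus 3 SD, cut at about 5.5% in these data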;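 note: 100% = response to 3 µM Δ7-dafachronic acid high control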
hgDAF12 agonist – agonists of H. glycines DAF-12 nuclear receptor; HEK293 GAL4-hgDAF12 UAS-luciferase reporter, agonist luminescence; normalized to butyrate control; activation, % at 6.8 µM; hit rate 1.8% among 370,000;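 active = activation above a cutoff set at the mean of all screened compounds plus 3 SD, cut at about 10% in these data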;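 note: 0% = DMSO wells and 100% = sodium butyrate wells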
LXRb hcDAF ctr – activates human LXR-beta, counter-screen for hcDAF-12 agonists. shares compounds with hcDAF12 agonist. HEK293 Gal4-LXR tk-luc reporter, luminescence, 24 h; normalized: DMSO 0%, positive control 100%. activation, % at 6.8 µM. 3,400 tested, under 10 active. AID 743027;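 active = mean percent activation of the reporter above a cutoff set as the average over tested compounds plus their standard deviation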
Target sequence (P55055 whole entry, looked up, the tested form may be a part): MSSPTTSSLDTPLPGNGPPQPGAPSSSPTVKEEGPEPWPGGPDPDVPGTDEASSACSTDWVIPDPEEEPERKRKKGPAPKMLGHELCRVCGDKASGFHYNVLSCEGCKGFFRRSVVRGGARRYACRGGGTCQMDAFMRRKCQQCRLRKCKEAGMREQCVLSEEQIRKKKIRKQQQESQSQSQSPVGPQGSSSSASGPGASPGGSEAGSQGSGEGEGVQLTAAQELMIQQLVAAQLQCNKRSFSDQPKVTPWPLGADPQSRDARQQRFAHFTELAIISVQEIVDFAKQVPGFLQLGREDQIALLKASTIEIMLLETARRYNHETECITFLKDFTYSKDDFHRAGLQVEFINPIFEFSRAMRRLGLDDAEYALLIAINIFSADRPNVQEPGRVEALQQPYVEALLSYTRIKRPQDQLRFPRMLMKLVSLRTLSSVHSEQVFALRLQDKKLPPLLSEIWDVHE
hcDAF12 ag – confirmation of H. contortus DAF-12 agonists; shares compounds with hcDAF12 agonist; HEK293 hcDAF-12 lit1-tk-luc reporter, luminescence; % of Δ7-dafachronic acid response; activation, % at 6.8 µM; hit rate 61% among 3,400; AID 743032;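 active = mean activation across triplicate tests above the threshold derived from the earlier primary screen, cut at about 5.5% in these data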;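 note: 0% = DMSO only wells and 100% = 3 µM Δ7-dafachronic acid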
* hit, by the source's call. This is a sample that favours compounds with a hit; in the whole collection about 4.1% have one here.

Cc1cc(C(=O)Nc2ccc(F)cc2)n(-c2ccccc2)n1 was read as DAX1 inh-1 -1.1, ssDAF12 agonist -0.8, hcDAF12 agonist -1.3 and hgDAF12 agonist 0.0.
Screening Cn1c(=NN=Cc2ccccc2OCCO)sc2ccccc21 returned DAX1 inh-1 3.5, DAX1 inh-2 1.8, ssDAF12 agonist 1.7*, hcDAF12 agonist 7.8*, hgDAF12 agonist 9.5, LXRb hcDAF ctr 0.4 and hcDAF12 ag 7.9*.
`COc1ccc([N+](=O)[O-])cc1C1NN=C(c2ccccc2O)S1` (centres undefined) gave DAX1 inh-1 0.5, DAX1 inh-2 0.2, ssDAF12 agonist 0.6, hcDAF12 agonist 6.9*, hgDAF12 agonist 5.9, LXRb hcDAF ctr -0.2 and hcDAF12 ag 4.5.
`O=C(O)c1cc(Br)ccn1` gave DAX1 inh-1 -0.6, DAX1 inh-2 0.8, ssDAF12 agonist -1.8, hcDAF12 agonist 0.9 and hgDAF12 agonist 0.7.
For CC(=O)c1ccc(N2Cc3ccccc3C2=NC(=O)c2cccs2)cc1 the results were DAX1 inh-1 3.5, DAX1 inh-2 0.3, ssDAF12 agonist 0.1, hcDAF12 agonist 6.6*, hgDAF12 agonist 12.1*, LXRb hcDAF ctr 0.3 and hcDAF12 ag 4.0.
Cc1ccccc1-c1ccc(C(=O)Nc2cccc(F)c2)o1 was read as DAX1 inh-1 0.4, DAX1 inh-2 1.9, ssDAF12 agonist -0.1, hcDAF12 agonist 7.3*, hgDAF12 agonist 8.4, LXRb hcDAF ctr 0.3 and hcDAF12 ag 5.7*.
Screening Cc1ccccc1-n1ncc(C(C)NC(=O)c2ccccc2)c1C (centres undefined) returned DAX1 inh-1 -0.9, DAX1 inh-2 1.7, ssDAF12 agonist -1.6, hcDAF12 agonist 0.5 and hgDAF12 agonist 0.9.
`O=C(Nc1nnc(-c2ccccc2)s1)c1ccc(F)cc1` gave DAX1 inh-1 -0.2, DAX1 inh-2 0.0, ssDAF12 agonist -1.1, hcDAF12 agonist 6.7*, hgDAF12 agonist 2.8, LXRb hcDAF ctr 0.2 and hcDAF12 ag 2.1.
`Cc1c(C(=O)Nc2ccc(N3CCOCC3)cc2)oc2ccccc12` gave DAX1 inh-1 0.6, DAX1 inh-2 0.8, ssDAF12 agonist -0.1, hcDAF12 agonist 10.5*, hgDAF12 agonist 4.7, LXRb hcDAF ctr 0.8 and hcDAF12 ag 8.6*.
Screening O=C(N/N=C\c1c[nH]c2ccccc12)c1ccc(O)cc1 returned DAX1 inh-1 0.2, DAX1 inh-2 1.7, ssDAF12 agonist 1.4*, hcDAF12 agonist 9.7*, hgDAF12 agonist 9.1, LXRb hcDAF ctr -0.2 and hcDAF12 ag 5.1.
O=C(/C=C/c1ccc([N+](=O)[O-])cc1)NCc1ccccn1 was read as DAX1 inh-1 -0.9, DAX1 inh-2 -0.5, ssDAF12 agonist -1.1, hcDAF12 agonist -1.4 and hgDAF12 agonist 3.6.
For CCc1nnc(NC(=O)c2ccc3ncsc3c2)s1 the results were DAX1 inh-1 0.7, DAX1 inh-2 3.2, ssDAF12 agonist -0.8, hcDAF12 agonist -0.1 and hgDAF12 agonist 5.3.
`O=C(NCc1ccccc1Cl)O[C@H]1CC[C@@]23CCCN2C(=O)CCC[C@H]3C1` gave ssDAF12 agonist -1.8, hcDAF12 agonist -0.3 and hgDAF12 agonist -1.2.
`Cc1c(C(=O)OCC(=O)Nc2ccc(N3CCOCC3)cc2)oc2ccccc12` gave DAX1 inh-1 -0.4, DAX1 inh-2 0.2, ssDAF12 agonist -0.9, hcDAF12 agonist 0.9 and hgDAF12 agonist -1.2.
`Cc1cc(=O)oc2cc(NC(=O)c3ccccc3OC(F)F)ccc12` gave DAX1 inh-1 1.6, DAX1 inh-2 0.4, ssDAF12 agonist 1.6*, hcDAF12 agonist 7.3*, hgDAF12 agonist 9.9, LXRb hcDAF ctr 0.5 and hcDAF12 ag 9.6*.
`COc1ccc(Cl)cc1-c1nc(-c2ccc(Br)o2)no1` gave DAX1 inh-1 0.1, DAX1 inh-2 0.2, ssDAF12 agonist 0.7, hcDAF12 agonist 8.2*, hgDAF12 agonist 4.3, LXRb hcDAF ctr 0.0 and hcDAF12 ag 8.8*.
Screening COc1cccc(N/C=C/C(=O)c2ccc(OC)c(OC)c2)c1 returned DAX1 inh-1 0.3, DAX1 inh-2 1.5, ssDAF12 agonist -1.3, hcDAF12 agonist -2.0 and hgDAF12 agonist 1.8.

From PubChem BioAssay
